Results on 8 compounds are retold here after article PMC11062922 (Nature Chemical Biology, 2023).

Each structure is given as a SMILES string. Where two headings read alike, the source gives them in different places.

Common to all, as to set-up: species or system human, MV4-11 + K-562 + COLO205 + SK-N-BE2 + OVCAR-8
For one test, the system named is ACVR1B. The following applies: read-out: apparent Kd; compound concentrations:100 nM and 1000 nM (sheet 'Samples'); n = 1.
The subject of another test is NQO2. Particulars: read-out: apparent Kd; compound concentrations:100 nM and 1000 nM (sheet 'Samples'); n = 1.
The subject of a further test is PIP4K2C. The following applies: read-out: apparent Kd, n = 1.
The next test concerns TGFBR1. Particulars: read-out: apparent Kd; compound concentrations:100 nM and 1000 nM (sheet 'Samples'); n = 1.
The next test concerns ACVR1. The following applies: read-out: apparent Kd, n = 1.
Another test concerns CDK9. The following applies: read-out: apparent Kd; compound concentrations:100 nM and 1000 nM (sheet 'Samples'); n = 1.
The subject of the next test is CSNK2A1;CSNK2A3. Particulars: read-out: apparent Kd, n = 1.
The test system of another test is CSNK2A2. Particulars: read-out: apparent Kd, n = 1.
In a further test the test system is ERBB3. The following applies: read-out: apparent Kd; compound concentrations:100 nM and 1000 nM (sheet 'Samples'); n = 1.
The subject of a further test is FLT3. Particulars: read-out: apparent Kd; compound concentrations:100 nM and 1000 nM (sheet 'Samples'); n = 1.
Another test deals with GSK3A. The following applies: read-out: apparent Kd, n = 1.
For a further test, the system named is GSK3B. The following applies: read-out: apparent Kd, n = 1.
Another test has as its system ICK. The following applies: read-out: apparent Kd; compound concentrations:100 nM and 1000 nM (sheet 'Samples'); n = 1.
In the next test the test system is NLK. Particulars: read-out: apparent Kd; compound concentrations:100 nM and 1000 nM (sheet 'Samples'); n = 1.
For another test, the system named is PIM2. Particulars: read-out: apparent Kd; compound concentrations:100 nM and 1000 nM (sheet 'Samples'); n = 1.
The subject of a further test is TAOK1. Particulars: read-out: apparent Kd; compound concentrations:100 nM and 1000 nM (sheet 'Samples'); n = 1.
The next test relates to TNIK. The following applies: read-out: apparent Kd; compound concentrations:100 nM and 1000 nM (sheet 'Samples'); n = 1.
For the next test, the system named is BCR. Particulars: read-out: apparent Kd; compound concentrations: 100 nM and 1000 nM (sheet 'Samples'), CATDS: 0.114797180795753; n = 1.
Another test deals with CDKL5. The following applies: read-out: apparent Kd; compound concentrations: 100 nM and 1000 nM (sheet 'Samples'), CATDS: 0.10101184649506401; n = 1.
The test system of a further test is ACVR2B. The following applies: read-out: apparent Kd, compound concentrations: 100 nM and 1000 nM (sheet 'Samples'), n = 1.
The next test concerns T1, DJA1.
T1 construct: gene DNAJA1
Particulars: read-out: apparent Kd; compound concentrations:100 nM and 1000 nM (sheet 'Samples'); n = 1.

The next test concerns FYN. The following applies: read-out: apparent Kd; compound concentrations:100 nM and 1000 nM (sheet 'Samples'); n = 1.
For the next test, the system named is PIK3CA. The following applies: read-out: apparent Kd; compound concentrations:100 nM and 1000 nM (sheet 'Samples'); n = 1.
The next test deals with PIK3CD. The following applies: read-out: apparent Kd; compound concentrations:100 nM and 1000 nM (sheet 'Samples'); n = 1.
A further test deals with STK16. The following applies: read-out: apparent Kd; compound concentrations:100 nM and 1000 nM (sheet 'Samples'); n = 1.
In another test the test system is PKN3. Particulars: read-out: apparent Kd; compound concentrations:100 nM and 1000 nM (sheet 'Samples'); n = 1.
The test system of another test is PRKD2. Particulars: read-out: apparent Kd; compound concentrations:100 nM and 1000 nM (sheet 'Samples'); n = 1.
The test system of another test is PRKD3. The following applies: read-out: apparent Kd; compound concentrations:100 nM and 1000 nM (sheet 'Samples'); n = 1.
In the next test the test system is CDK4. Particulars: read-out: apparent Kd; compound concentrations:100 nM and 1000 nM (sheet 'Samples'); n = 1.
For another test, the system named is TP53RK. Particulars: read-out: apparent Kd; compound concentrations:100 nM and 1000 nM (sheet 'Samples'); n = 1.
[1] abbreviates: compound concentrations:100 nM and 1000 nM (sheet 'Samples').

As to `O=C(c1ccc(-c2cc(-c3c[nH]nc3-c3ccccn3)ccn2)cc1)N1CCCC1` [GW792479X], the potency estimated from few doses in the test with ACVR1B was 270 nM; with NQO2, 1390 nM; with PIP4K2C (setting [1]), 1650 nM; in the test on TGFBR1, 118 nM.
For `O=C(Nc1n[nH]c2nc(-c3ccc(O)cc3)ccc12)C1CC1` [SB-710363], the potency estimated from few doses with ACVR1 (setting [1]) is 1210 nM; with CDK9 it was 2300 nM; in the test on CSNK2A1;CSNK2A3 (setting [1]), 2320 nM; in the test on CSNK2A2 (setting [1]), 1270 nM; in the test on ERBB3, 1710 nM; in the test on FLT3 it was 1530 nM. Also, the potency estimated from few doses with GSK3A (setting [1]) was 61.7 nM; in the test with GSK3B (setting [1]) it was 147 nM; in the test with ICK, 1130 nM; with NLK, 1440 nM; with PIM2, 1330 nM; in the test with TAOK1, 1130 nM. The potency estimated from few doses with TNIK is 1630 nM.
With `COc1cccc(-n2ncc3c(N/N=C/c4ccc(S(C)(=O)=O)cc4)ncnc32)c1` [GW811168X], the potency estimated from few doses with ACVR1 (compound concentrations: 100 nM and 1000 nM (sheet 'Samples'), CATDS: 0.17536774799610499) is 555 nM; with BCR it was 1420 nM; with CDKL5 it was 2130 nM; with CSNK2A1;CSNK2A3 (compound concentrations: 100 nM and 1000 nM (sheet 'Samples'), CATDS: 0.137145274912611), 907 nM; in the test on CSNK2A2 (compound concentrations: 100 nM and 1000 nM (sheet 'Samples'), CATDS: 0.22568308322630501), 365 nM; with GSK3A (compound concentrations: 100 nM and 1000 nM (sheet 'Samples'), CATDS: 0.157775642803201) it was 677 nM. For the same compound, the potency estimated from few doses in the test on GSK3B (compound concentrations: 100 nM and 1000 nM (sheet 'Samples'), CATDS: 0.15091586406642499) is 740 nM.
For `Cc1ccc(Nc2ccnc(Nc3ccc(C)c(F)c3)n2)cc1O.Cl` [GW582868A], in the test on ACVR2B (CATDS: 1), the potency estimated from few doses is 664 nM.
On to `Clc1cccc(-c2nc(Nc3ccncc3)c3ccccc3n2)c1` [GW873004X], for which the potency estimated from few doses was 843 nM with ACVR1B; 2180 nM with DJA1; 937 nM in the test on FYN; 222 nM with PIK3CA; 106 nM in the test on PIK3CD; 1400 nM with STK16.
Turning to `COc1ccc2nc(-c3cccc(C)n3)nc(Nc3ccncc3)c2c1` [GSK204919_KCGS], the potency estimated from few doses with ACVR1B is 61.3 nM; with PKN3, 647 nM; in the test on PRKD2, 12.6 nM; with PRKD3, 8.21 nM.
For `Cl.NC(=O)c1cccc(Nc2nccc(Nc3cccc(F)c3)n2)c1` [GW759710A], the potency estimated from few doses was 450 nM with ACVR2B (CATDS: 0.70743681093709798); 1730 nM with PIP4K2C (compound concentrations: 100 nM and 1000 nM (sheet 'Samples'), CATDS: 0.38663089306687698).
With `CN1C(=O)[C@@H](NC(=O)c2cc(Cc3ccccc3)on2)COc2ccccc21` [GSK481], the potency estimated from few doses was 1270 nM with ACVR1 (setting [1]), 1980 nM in the test with CDK4 and 2040 nM in the test with TP53RK.
